Measured values taken from PubChem BioAssay AID2284382 (EPA ToxCast).
Inconclusive results are not listed. Active and inactive are the calls of the source. How the source made its calls: active means hit-call score of the fitted dose curve at least 0.9, where 1 is the maximum; inconclusive means response in the unintended direction; inactive means score below 0.9.

Experiment: CCTE_Mundy_HCI_iCellGABA_NOG_NeuriteLength: CCTE's Neurite Outgrowth Assay in iCellGABA cells for Neurite Length, Mundy Lab
Experimental: CCTE_Mundy_HCI_iCellGABA_NOG is a multiplexed, cell-based-readout assay that uses iCell GABANeurons from FUJIFILM Cellular Dynamics, Inc. (FCDI), human GABAergic enriched neurons derived from induced pluripotent stem (iPS) cells, with measurements taken at 50.33 hours after chemical dosing in a microplate: 96-well plate.CCTE_Mundy_HCI_iCellGABA_NOG_NeuriteLength is one of four components of the CCTE_Mundy_HCI_iCellGABA_NOG assay. It measures neurite outgrowth related to neurite length using High Content Imaging of fluorescently labelled markers.Data from the assay component CCTE_Mundy_HCI_iCellGABA_NOG_NeuriteLength was analyzed at the endpoint CCTE_Mundy_HCI_iCellGABA_NOG_NeuriteLength in the positive analysis fitting direction relative to DMSO as the negative control and baseline of activity. Using a type of morphology reporter, loss-of-signal activity can be used to understand developmental effects.
Exposure starts 2 hours post-plating by adding 10 ul of the working solution to 90 ul of media in the wells for a 1/10 dilution. Forty-eight hours after chemical treatment cells are fixed by direct addition of 100 ul of warm (37C) Dulbecco's phosphate buffered saline (DPBS) fixative solution containing 8% paraformaldehyde, 8% sucrose, and 0.1% of 3 mg/ml Hoechst 33342 into each well. Primary antibodies are prepared by dilution in Immunocytochemical Staining Buffer (ISB), 10X Dulbecco's PBS, 0.1% Saponin, 5% Bovine Serum Albumin, 0.5% NaN3 (Sodium Azide) and betaIII-tubulin (rabbit anti-betaIII-tubulin, 1:800) followed by Alexa Fluor-488 secondary (1:500) to label neuronal cell bodies and neurites. A Cellomics ArrayScan VTi HCS Reader is used for automated image acquisition and analysis of neurite outgrowth.

SMILES | AC50 | outcome
CCOC(=O)CC(SP(=S)(OC)OC)C(=O)OCC (stereo unspecified) | 78.6 µM (active) | –
CCOP(=S)(OCC)SCSCC | – | inactive
CNC(=O)CSP(=S)(OC)OC | – | inactive
CCCSP(=O)(OCC)SCCC | – | inactive
COP(=S)(OC)SCN1C(=O)c2ccccc2C1=O | 67.2 µM (active) | –
CCOC(=O)CC(SP(=O)(OC)OC)C(=O)OCC (stereo unspecified) | – | inactive
CCOP(=O)(SC(C)CC)N1CCSC1=O (stereo unspecified) | – | inactive
CCCSP(=O)(OCC)Oc1ccc(Br)cc1Cl (stereo unspecified) | – | inactive
CNC(=O)CSP(=O)(OC)OC | – | inactive
COP(=O)(OC)C(O)C(Cl)(Cl)Cl (stereo unspecified) | 50 µM (active) | –
CCOP(=S)(OCC)OC(Cl)C(Cl)(Cl)Cl (stereo unspecified) | 29.9 µM (active) | –
COP(=O)(OC)O/C(=C\Cl)c1cc(Cl)c(Cl)cc1Cl | 60.7 µM (active) | –
COP(=O)(OC)OC(Br)C(Cl)(Cl)Br (stereo unspecified) | 11.6 µM (active) | –
CCOP(=S)(Oc1cnc(C(C)(C)C)nc1)OC(C)C (stereo unspecified) | – | inactive
CCN(CC)c1nc(C)cc(OP(=S)(OC)OC)n1 | 78.8 µM (active) | –
COP(=O)(OC)OC=C(Cl)Cl | – | inactive
COP(=O)(OC)O/C(C)=C/C(=O)N(C)C | – | inactive
CCCCSP(=O)(SCCCC)SCCCC | – | inactive
CCOP(=S)(OCC)Oc1ccc2c(C)c(Cl)c(=O)oc2c1 | 58 µM (active) | –
CCOP(=S)(OCC)SCSC(C)(C)C | – | inactive
CCOP(=S)(OCC)Oc1nc(Cl)c(Cl)cc1Cl | 24.3 µM (active) | –
